Results reported in PubChem BioAssay (NCI).
Compounds without any hit were thinned out: in the full panel of roughly 79,000, 15% have a hit. A number with no mark means an inactive call. The source made the active and inactive calls. No stated cut-off is given here; in the data, active means growth inhibition above about 70%; inactive means the rest. Where a SMILES comes first, the peptide text is derived from it. Bridges are numbered along the chain shown (N, C = ends). The star is where a group is joined. Cbz = O=C(OCc1ccccc1)*; OBn = c1ccc(CO*)cc1

Experiments:
[1] = NCI Yeast Anticancer Drug Screen. Data for the rad50 strain (AID 155);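 further: 0% = growth of vehicle-only cultures of the same strain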; settings: S. cerevisiae rad50 strain growth inhibition; at 50.0 µM; stronger effect = higher value
In short: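 A DNA repair-deficient yeast mutant serves as the test organism; compound-induced growth inhibition is calculated against vehicle-treated cells.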

[2] = NCI Yeast Anticancer Drug Screen. Data for the mec2-1 strain (AID 157); settings: S. cerevisiae mec2-1 strain, at 50.0 µM, stronger effect = higher value
In short: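 Using mec2-1 yeast: add compound, measure growth, express inhibition versus vehicle-treated cultures.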

[3] = NCI Yeast Anticancer Drug Screen. Data for the sgs1 mgt1 strain (AID 161);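 further: 0% = growth of cultures given vehicle only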; settings: S. cerevisiae sgs1 mgt1 strain, at 50.0 µM, stronger effect = higher value
In short: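 Yeast cells carrying a defined DNA-repair defect were exposed to test compounds. Growth inhibition was measured relative to vehicle-treated controls.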

[4] = NCI Yeast Anticancer Drug Screen. Data for the cln2 rad14 strain (AID 165);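 further: 0% = growth equal to vehicle treated cultures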; settings: S. cerevisiae cln2 rad14 strain, at 50.0 µM, stronger effect = higher value
In short: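 Yeast strain cln2 rad14, bearing defects in cell cycle control and DNA repair, serves as the test system; values reflect growth inhibition compared with vehicle.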

[5] = NCI Yeast Anticancer Drug Screen. Data for the bub3 strain (AID 167); settings: S. cerevisiae bub3 mutant strain, at 50.0 µM, stronger effect = higher value
In short: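 Inhibition values come from growth of compound-treated mutant yeast normalised to vehicle-treated controls.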

[6] = NCI Yeast Anticancer Drug Screen. Data for the mlh1 rad18 strain (AID 175); settings: S. cerevisiae mlh1 rad18 strain growth inhibition; at 50.0 µM; stronger effect = higher value
In short: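 Steps: expose repair-defective yeast to compound; measure growth; express inhibition against vehicle-treated controls.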

C=C(NC(C)=O)C(=O)O
growth inhibition [1]: -4.65% | growth inhibition [2]: -7.4% | growth inhibition [3]: -11% | growth inhibition [4]: 4.5% | growth inhibition [5]: 10.9% | growth inhibition [6]: 4.15%

CCSCCC(C)(N)C(=O)O (stereo unspecified)
growth inhibition [1]: -7.35% | growth inhibition [2]: -8.85% | growth inhibition [3]: -12.3% | growth inhibition [4]: -38.7% | growth inhibition [5]: 2.3% | growth inhibition [6]: -3.7%

CC1(CO)COC(=O)C(C)(C2(C)NC(C)(CO)COC2=O)N1 (stereo unspecified)
growth inhibition [1]: 3.6% | growth inhibition [2]: -17.6% | growth inhibition [3]: -17.6% | growth inhibition [4]: 13.1% | growth inhibition [5]: -24.2% | growth inhibition [6]: 4.05%

Cc1ccc(NCC(O)CN2CCOCC2)cc1 (stereo unspecified)
growth inhibition [1]: 34.2% | growth inhibition [2]: 14.3% | growth inhibition [3]: 27.2% | growth inhibition [4]: -8.05% | growth inhibition [5]: 6.5% | growth inhibition [6]: 36.2%

O=Cc1ccc(-c2ccc(S(=O)(=O)O)cc2)o1
growth inhibition [1]: -35.5% | growth inhibition [2]: 6.85% | growth inhibition [3]: -41.3% | growth inhibition [4]: 25.8% | growth inhibition [5]: 3.55% | growth inhibition [6]: -3.2%

CC(C)(C)C1CCC(O)(CSc2ccccc2)CC1 (stereo unspecified)
growth inhibition [1]: 6.7% | growth inhibition [2]: 1.45% | growth inhibition [3]: -1.75% | growth inhibition [4]: -1.75% | growth inhibition [5]: -6.7% | growth inhibition [6]: -10.6%

CC1=C(C(=O)Nc2ccccc2C)C(c2ccc(C3C(C(=O)Nc4ccccc4C)=CNC=C3C(=O)Nc3ccccc3C)cc2)C(C(=O)Nc2ccccc2C)=C(C)N1
growth inhibition [1]: 29.3% | growth inhibition [2]: 44.8% | growth inhibition [3]: 28.9% | growth inhibition [4]: 21% | growth inhibition [5]: 50.4% | growth inhibition [6]: 46%

CC(NC(=O)NCCCl)c1cccc2ccccc12 (stereo unspecified)
growth inhibition [1]: -7.25% | growth inhibition [2]: -1.25% | growth inhibition [3]: -2.4% | growth inhibition [4]: 44.2% | growth inhibition [5]: -8.25% | growth inhibition [6]: 5.15%

C/C(=N\NC(=O)c1ccccc1O)c1cccc(/C(C)=N/NC(=O)c2ccccc2O)n1.O=S(=O)([O-])[O-].[Fe+2]
growth inhibition [1]: 11.4% | growth inhibition [2]: 38.8% | growth inhibition [3]: 39.5% | growth inhibition [4]: -0.9% | growth inhibition [5]: 0.65% | growth inhibition [6]: 40.7%

O=C(Nc1ccc(Cl)c(Cl)c1)Oc1ccc(Cl)cc1C(=O)Nc1ccccc1
growth inhibition [1]: -13.8% | growth inhibition [2]: -2.6% | growth inhibition [3]: 29.1% | growth inhibition [4]: -7.4% | growth inhibition [5]: 28.1% | growth inhibition [6]: 37.6%

CCCCCCCCCCCCCCCCCCNC(=O)Nc1cc(C(C)C)ccc1C
growth inhibition [1]: -13.3% | growth inhibition [2]: -22.1% | growth inhibition [3]: -14.8% | growth inhibition [4]: -47.1% | growth inhibition [5]: -2.7% | growth inhibition [6]: -30.6%

CC(=O)NC(C)C#N (stereo unspecified)
growth inhibition [1]: -15.4% | growth inhibition [2]: -14.1% | growth inhibition [3]: -0.2% | growth inhibition [4]: -4% | growth inhibition [5]: -8.7% | growth inhibition [6]: 5.55%

COc1ccc2ncc(COC(=O)Nc3ccccc3)c(COC(=O)Nc3ccccc3)c2c1
growth inhibition [1]: 22% | growth inhibition [2]: -6.2% | growth inhibition [3]: 11.8% | growth inhibition [4]: 5.65% | growth inhibition [5]: -7.4% | growth inhibition [6]: 6.1%

CCN(CC)CCOc1cc(C(C)C)ccc1C
growth inhibition [1]: 76% (active) | growth inhibition [2]: 63.5% | growth inhibition [3]: 63.5% | growth inhibition [4]: 76.2% (active) | growth inhibition [5]: 40.5% | growth inhibition [6]: 78.2% (active)

CCSC(C#N)C(C)=O (stereo unspecified)
growth inhibition [1]: 34.9% | growth inhibition [2]: 22.1% | growth inhibition [3]: 56.4% | growth inhibition [4]: 38.5% | growth inhibition [5]: 39% | growth inhibition [6]: 42.6%

O=C(NCCN1CCCC1)Nc1ccccc1Cl
growth inhibition [1]: 4.6% | growth inhibition [2]: 27.2% | growth inhibition [3]: -0.8% | growth inhibition [4]: -10.1% | growth inhibition [5]: 34.1% | growth inhibition [6]: 0.15%

COc1cc(/C=C/C(=O)OCCc2ccccc2)ccc1O
growth inhibition [1]: 74.8% (active) | growth inhibition [2]: 82% (active) | growth inhibition [3]: 90.2% (active) | growth inhibition [4]: 89% (active) | growth inhibition [5]: 90.1% (active) | growth inhibition [6]: 61%

COC(=O)C1CCC(=O)NCCCCC(NC(=O)C(CC(=O)OCc2ccccc2)NC(=O)OCc2ccccc2)C(=O)N1 (stereo not drawn) (Cbz-Asp(OBn)-Lys-Glu-OMe; lactam 2-3; configuration not given here)
growth inhibition [1]: -2% | growth inhibition [2]: 3.95% | growth inhibition [3]: 23.3% | growth inhibition [4]: 11.8% | growth inhibition [5]: 28.4% | growth inhibition [6]: -23.7%

COc1ccc(NC(=O)C(Br)C(Br)c2ccccc2)c(Cl)c1 (stereo unspecified)
growth inhibition [1]: 96.8% (active) | growth inhibition [2]: 97.2% (active) | growth inhibition [3]: 97.2% (active) | growth inhibition [4]: 97.3% (active) | growth inhibition [5]: 97% (active) | growth inhibition [6]: 97.2% (active)

CC1=N[C@](C)(C2CC3C=CC2C3=O)COC1=O (stereo partly specified)
growth inhibition [1]: -15.5% | growth inhibition [2]: -18.5% | growth inhibition [3]: -27% | growth inhibition [4]: -1.9% | growth inhibition [5]: -11.6% | growth inhibition [6]: -5.45%

COC1CC(NC(C)=O)C(OC(C)=O)C(CN=[N+]=[N-])O1 (stereo unspecified)
growth inhibition [1]: 5.1% | growth inhibition [2]: 9.3% | growth inhibition [3]: 8% | growth inhibition [4]: -11.4% | growth inhibition [5]: -10.2% | growth inhibition [6]: 6.4%
